These results are taken from PubChem BioAssay (NCI).

Holding throughout (test): NCI-60 one-dose screen, 48 h (100 = growth as untreated, 0 = no growth, -100 = all killed)
What all share (details): 10 µM unless noted

Assay [1] relates to NCI-H23 lung.
Assay [2] deals with NCI-H226 lung.
In assay [3] the test system is NCI-H322M lung.
Assay [4] relates to HOP-62 NSCLC.
Assay [5] relates to HOP-92 NSCLC.
Assay [6] relates to NCI-H522 lung.
In assay [7] the test system is A549/ATCC NSCLC.
Assay [8] deals with 786-0 renal.
Assay [9] concerns COLO 205 colon.
Assay [10] deals with DU-145 prostate.
Assay [11] relates to K-562 leukemia.
Assay [12] has as its system MALME-3M melanoma.
Assay [13] relates to MDA-MB-231 breast.
Assay [14] relates to RXF 393 renal.
In assay [15] the test system is SF-268 CNS.
Assay [16] concerns SF-295 CNS.
Assay [17] deals with SF-539 CNS.
In assay [18] the test system is UACC-257 melanoma.
Assay [19] deals with M14 melanoma.

Structures are written as SMILES. The panel holds about 83,000 compounds, 20% with a hit somewhere; the sample as a whole holds those more often.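 How to read the values: 0–100, growth inhibition (40 = 60% inhibited); 0, no net growth; -100 to 0, cell death (-40 = 40% of starting cells died; -100 = all dead).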 Values without a mark were called inactive. The source made the active and inactive calls. The calls were made as follows: active = growth percent below 10; inactive = the rest.

`O=C(Nc1ccccc1O)c1ccc(CNC(=O)c2sccc2Nc2ccnc(C(F)(F)F)c2)cc1`: the growth in assay [1] was 51.7%; in assay [2] it was 54.8%; in [3], 51%; in assay [4] it was 65.6%; in [5] it was 20.9%; in assay [6], 7.48% (active). Moreover, the growth in [7] is 66.5%; in [8] it was 60.4%; in assay [9], 73.3%; in assay [10], 46.7%; in assay [11], 25.1%; in assay [12], -2.09% (active). In addition, the growth in assay [13] was 53%; in assay [14], 47.9%; in [15], 49.2%; in assay [16], 43.6%; in assay [17] it was 48.9%; in assay [18], 46.5%. The growth in [19] was 58.3%.

For `Oc1c(I)cc(I)cc1CNCc1ccccn1`, the growth is 52.4% in assay [1]; 62.5% in assay [2]; 40.1% in assay [3]; 28.3% in [4]; 63.2% in [5]; 4.61% (active) in assay [6]. For the same molecule, the growth was 23.6% in assay [7]; 36.1% in assay [8]; 74.1% in assay [9]; 49.9% in assay [10]; 20.9% in assay [11]; 42.5% in assay [12]. Besides, the growth in [13] was 38.3%; in [14] it was 70.2%; in [15], 36.8%; in assay [16] it was 25.7%; in assay [17], 20.2%; in assay [18], 15.4%. In assay [19], the growth is 8.61% (active).

As for `COc1ccc(C(=O)C/C(=C\c2ccc(Cl)cc2)C(=O)NCc2ccccc2)cc1`, the growth is 90.6% in assay [1]; 73.4% in assay [2]; 84.5% in assay [3]; 82.6% in [4]; 86.2% in assay [5]; 60.7% in assay [6]. The growth was 84.7% in assay [7]; 99.2% in assay [8]; 108% in assay [9]; 103% in [10]; 62.4% in assay [11]; 79.8% in assay [12]. In addition, the growth in assay [13] is 81.3%; in assay [14], 91.6%; in [15], 86.3%; in assay [16], 101%; in [17], 94.4%; in assay [18], 70.7%. The growth in assay [19] was 94.8%.

Take `O=C1/C(=C/c2cn(-c3ccccc3)nc2-c2ccccc2)SC(=S)N1C1CCCCC1`: the growth in assay [1] is 96.1%; in assay [2], 92%; in [3] it was 105%; in [4], 101%; in assay [5] it was 46.9%; in assay [6] it was 91.5%. Also, the growth in [7] was 103%; in [8] it was 106%; in [10], 106%; in assay [11], 101%; in assay [12], 92.3%; in assay [13], 89.8%. Moreover, the growth was 106% in assay [14]; 102% in assay [15]; 104% in assay [16]; 99.4% in assay [17]; 102% in assay [18]; 99.1% in assay [19].

Regarding `N#CC(C#N)N=Nc1ccc(Br)cc1`, the growth was 24.6% in assay [1]; 79% in [2]; 100% in assay [3]; 80.1% in assay [4]; -34.1% (active) in [5]; 7.59% (active) in [6]. Besides, the growth in assay [7] is 83.5%; in assay [8] it was 35.4%; in assay [9], -28.7% (active); in [10], 38.5%; in assay [11] it was 12.5%; in assay [12], 12.1%. For the same molecule, the growth in assay [13] was 18.5%; in assay [14] it was 87.4%; in [15] it was 90.2%; in assay [16], 95.7%; in [17], 30.4%; in [18] it was 10%. Moreover, the growth in [19] was 42.9%.

As to `Cc1cc(N2CCN(CCNc3ccnc4cc(Cl)ccc34)CC2)nc(N2CCOCC2)n1`, the growth was 42.8% in [1]; 79.5% in [2]; 74.9% in assay [3]; 81.4% in assay [4]; 47.7% in assay [5]; 76.5% in assay [6]. In addition, the growth is 71.4% in [7]; 74% in assay [8]; 11.6% in [9]; 74.8% in assay [10]; 14.6% in assay [11]; 60.1% in [12]. In addition, the growth is 34.3% in assay [13]; 42.9% in [14]; 70.4% in assay [15]; 75.5% in assay [16]; 29.6% in [17]; 54% in [18]. The growth in assay [19] is 48%.

Regarding `CN1CCc2nc3sc(C(N)=O)c(N)c3c(-c3cccs3)c2C1`, the growth was 36.2% in assay [1]; 16.3% in assay [2]; 40.7% in assay [3]; 23.3% in assay [4]; -7.38% (active) in assay [5]; 38.9% in assay [6]. Moreover, the growth is 24.1% in assay [7]; 9.22% (active) in assay [8]; 7.02% (active) in assay [9]; 10.2% in [10]; 74.2% in assay [11]; 55% in [12]. Also, the growth in assay [13] is 44.5%; in assay [14], -32% (active); in [15], 16.4%; in [16], 21.7%; in assay [17] it was 10.9%; in assay [18], 57.9%. For the same molecule, the growth in assay [19] was 15.5%.

As for `N#CC1=C(c2ccccc2)Nc2c(c(-c3ccc(Cl)cc3)nn2-c2ccccc2)C12C(=O)Nc1ccc(Cl)cc12` (stereo not given), the growth in assay [1] was 92.1%; in [2] it was 80.7%; in assay [3] it was 91.3%; in assay [4], 77.3%; in assay [5] it was 61.8%; in [6] it was 72.2%. Also, the growth is 79.2% in [8]; 73% in [9]; 86.1% in assay [10]; 65.9% in [11]; 86.4% in assay [12]; 58.8% in [13]. Further, the growth was 49.8% in [14]; 55.3% in assay [15]; 56.5% in assay [16]; 85.2% in assay [17]; 73% in [18]; 72.7% in assay [19].
